The values below come from ChEMBL document CHEMBL2218924, “A broad activity screen in support of a chemogenomic map for kinase signalling research and drug discovery” (Biochem J, 2013).

For experiment [1], the target named is T1, Muscle, skeletal receptor tyrosine-protein kinase (Homo sapiens) (UniProt O15146).
T1 sequence (whole entry): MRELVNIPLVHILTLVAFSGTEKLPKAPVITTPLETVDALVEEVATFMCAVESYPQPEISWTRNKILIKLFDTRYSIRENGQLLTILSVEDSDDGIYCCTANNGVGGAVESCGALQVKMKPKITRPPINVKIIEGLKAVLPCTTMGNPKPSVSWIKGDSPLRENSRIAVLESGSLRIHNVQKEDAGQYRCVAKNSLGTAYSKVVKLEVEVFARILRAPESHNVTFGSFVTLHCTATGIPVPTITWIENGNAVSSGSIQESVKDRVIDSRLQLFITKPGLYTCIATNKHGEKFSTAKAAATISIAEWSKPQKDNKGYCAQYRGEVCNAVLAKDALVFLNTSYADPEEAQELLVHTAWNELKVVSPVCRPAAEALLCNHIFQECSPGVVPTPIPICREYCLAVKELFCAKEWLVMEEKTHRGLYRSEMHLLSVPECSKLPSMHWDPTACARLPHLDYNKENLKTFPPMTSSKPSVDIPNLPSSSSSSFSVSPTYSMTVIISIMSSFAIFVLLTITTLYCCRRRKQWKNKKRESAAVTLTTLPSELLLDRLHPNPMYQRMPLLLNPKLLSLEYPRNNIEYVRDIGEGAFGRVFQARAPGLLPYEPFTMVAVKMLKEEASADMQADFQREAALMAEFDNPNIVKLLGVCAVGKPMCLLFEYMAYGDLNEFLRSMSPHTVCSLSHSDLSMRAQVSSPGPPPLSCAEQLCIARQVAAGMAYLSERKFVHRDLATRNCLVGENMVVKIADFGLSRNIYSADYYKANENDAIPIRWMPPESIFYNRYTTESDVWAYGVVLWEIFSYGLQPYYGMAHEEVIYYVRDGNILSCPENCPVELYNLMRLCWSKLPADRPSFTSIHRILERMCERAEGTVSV
The settings on record: at 1 µM.

The target of experiment [2] is T1, Muscle, skeletal receptor tyrosine-protein kinase (Homo sapiens). As to conditions: at 10 µM.
The target in experiment [3] is T2, Serine/threonine-protein kinase Nek11 (Homo sapiens) (UniProt Q8NG66).
T2 sequence (whole entry): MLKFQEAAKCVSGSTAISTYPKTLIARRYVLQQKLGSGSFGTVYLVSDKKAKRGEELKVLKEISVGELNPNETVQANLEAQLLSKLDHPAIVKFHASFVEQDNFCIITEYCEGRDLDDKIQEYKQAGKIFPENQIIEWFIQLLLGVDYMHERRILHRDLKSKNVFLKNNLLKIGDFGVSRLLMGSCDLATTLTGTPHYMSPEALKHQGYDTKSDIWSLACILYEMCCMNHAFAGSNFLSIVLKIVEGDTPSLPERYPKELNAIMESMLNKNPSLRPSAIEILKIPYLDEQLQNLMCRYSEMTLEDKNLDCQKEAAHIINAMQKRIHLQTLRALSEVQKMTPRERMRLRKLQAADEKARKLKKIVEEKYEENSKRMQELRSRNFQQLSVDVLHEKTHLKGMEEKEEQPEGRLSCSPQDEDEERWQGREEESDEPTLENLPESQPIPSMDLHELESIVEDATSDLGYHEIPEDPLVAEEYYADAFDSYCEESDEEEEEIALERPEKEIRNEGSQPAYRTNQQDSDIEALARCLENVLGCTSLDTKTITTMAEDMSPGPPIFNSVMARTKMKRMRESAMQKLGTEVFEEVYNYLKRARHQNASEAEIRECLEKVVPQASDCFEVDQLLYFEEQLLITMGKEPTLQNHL
The settings on record: at 1 µM.

Experiment [4] deals with T2, Serine/threonine-protein kinase Nek11 (Homo sapiens). As to conditions: at 10 µM.
Experiment [5] has as its target T3, Serine/threonine-protein kinase Nek2 (Homo sapiens) (UniProt P51955).
T3 sequence (whole entry): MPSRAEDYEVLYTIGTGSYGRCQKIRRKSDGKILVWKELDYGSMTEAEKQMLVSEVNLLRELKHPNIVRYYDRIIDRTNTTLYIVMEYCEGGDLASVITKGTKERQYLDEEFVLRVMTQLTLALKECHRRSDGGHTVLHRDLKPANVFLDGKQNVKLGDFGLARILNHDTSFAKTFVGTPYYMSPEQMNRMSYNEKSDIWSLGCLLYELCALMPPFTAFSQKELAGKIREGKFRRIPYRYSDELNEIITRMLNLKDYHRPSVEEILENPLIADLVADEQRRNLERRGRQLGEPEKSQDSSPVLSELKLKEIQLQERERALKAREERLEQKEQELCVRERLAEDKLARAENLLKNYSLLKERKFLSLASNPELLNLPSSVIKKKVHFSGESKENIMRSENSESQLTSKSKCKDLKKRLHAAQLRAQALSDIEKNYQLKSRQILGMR
The settings on record: at 1 µM.

Experiment [6] deals with T3, Serine/threonine-protein kinase Nek2 (Homo sapiens). As to conditions: at 10 µM.
The target of experiment [7] is Serine/threonine-protein kinase tousled-like 2 (Homo sapiens) (UniProt Q86UE8). As to conditions: at 10 µM.
Serine/threonine-protein kinase tousled-like 2 (Homo sapiens), sequence (Q86UE8 whole entry, looked up): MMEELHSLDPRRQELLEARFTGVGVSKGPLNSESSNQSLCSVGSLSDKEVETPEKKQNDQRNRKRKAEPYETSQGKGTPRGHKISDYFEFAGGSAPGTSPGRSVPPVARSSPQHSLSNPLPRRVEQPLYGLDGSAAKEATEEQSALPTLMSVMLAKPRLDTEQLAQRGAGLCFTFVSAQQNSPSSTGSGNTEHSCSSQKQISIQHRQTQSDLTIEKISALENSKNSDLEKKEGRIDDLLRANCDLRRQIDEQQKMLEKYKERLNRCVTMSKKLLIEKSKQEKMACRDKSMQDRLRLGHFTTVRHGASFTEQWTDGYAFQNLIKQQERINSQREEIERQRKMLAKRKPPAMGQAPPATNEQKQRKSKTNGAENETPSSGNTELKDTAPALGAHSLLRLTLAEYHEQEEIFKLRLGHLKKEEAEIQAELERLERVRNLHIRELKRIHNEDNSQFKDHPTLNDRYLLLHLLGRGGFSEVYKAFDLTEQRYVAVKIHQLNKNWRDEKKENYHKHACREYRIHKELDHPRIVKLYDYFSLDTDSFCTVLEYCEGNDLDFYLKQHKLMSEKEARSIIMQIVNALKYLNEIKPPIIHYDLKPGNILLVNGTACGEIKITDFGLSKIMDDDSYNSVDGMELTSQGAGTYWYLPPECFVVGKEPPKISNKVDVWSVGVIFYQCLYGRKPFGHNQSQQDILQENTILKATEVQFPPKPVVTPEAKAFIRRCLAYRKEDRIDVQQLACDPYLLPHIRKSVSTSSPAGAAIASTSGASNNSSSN
Experiment [8] addresses T4, Testis-specific serine/threonine-protein kinase 1 (Homo sapiens) (UniProt Q9BXA7).
T4 sequence (whole entry): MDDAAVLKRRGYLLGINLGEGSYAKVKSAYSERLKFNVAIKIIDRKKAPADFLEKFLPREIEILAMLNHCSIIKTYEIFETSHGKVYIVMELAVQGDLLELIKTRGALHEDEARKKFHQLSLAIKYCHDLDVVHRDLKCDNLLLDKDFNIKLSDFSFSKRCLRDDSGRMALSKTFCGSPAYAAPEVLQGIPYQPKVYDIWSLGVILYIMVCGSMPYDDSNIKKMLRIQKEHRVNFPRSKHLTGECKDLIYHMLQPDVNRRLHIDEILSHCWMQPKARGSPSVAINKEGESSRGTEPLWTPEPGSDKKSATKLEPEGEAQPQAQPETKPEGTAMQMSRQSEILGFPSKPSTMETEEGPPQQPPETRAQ
As to conditions: at 1 µM.

The target of experiment [9] is T4, Testis-specific serine/threonine-protein kinase 1 (Homo sapiens). The settings on record: at 10 µM.
Experiment [10] deals with T5, Testis-specific serine/threonine-protein kinase 2 (Homo sapiens) (UniProt Q96PF2).
T5 sequence (whole entry): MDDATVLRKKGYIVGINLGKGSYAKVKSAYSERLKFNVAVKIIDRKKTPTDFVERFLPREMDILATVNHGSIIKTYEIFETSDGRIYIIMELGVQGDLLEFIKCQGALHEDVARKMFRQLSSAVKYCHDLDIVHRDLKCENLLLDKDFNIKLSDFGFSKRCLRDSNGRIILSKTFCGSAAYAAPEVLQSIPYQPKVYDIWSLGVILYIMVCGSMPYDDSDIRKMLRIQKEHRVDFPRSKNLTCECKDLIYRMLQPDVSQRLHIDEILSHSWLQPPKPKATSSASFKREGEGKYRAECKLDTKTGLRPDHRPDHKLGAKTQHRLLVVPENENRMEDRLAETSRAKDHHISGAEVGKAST
The settings on record: at 10 µM.

The target in experiment [11] is T6, Tyrosine-protein kinase Tec (Homo sapiens) (UniProt P42680).
T6 sequence (whole entry): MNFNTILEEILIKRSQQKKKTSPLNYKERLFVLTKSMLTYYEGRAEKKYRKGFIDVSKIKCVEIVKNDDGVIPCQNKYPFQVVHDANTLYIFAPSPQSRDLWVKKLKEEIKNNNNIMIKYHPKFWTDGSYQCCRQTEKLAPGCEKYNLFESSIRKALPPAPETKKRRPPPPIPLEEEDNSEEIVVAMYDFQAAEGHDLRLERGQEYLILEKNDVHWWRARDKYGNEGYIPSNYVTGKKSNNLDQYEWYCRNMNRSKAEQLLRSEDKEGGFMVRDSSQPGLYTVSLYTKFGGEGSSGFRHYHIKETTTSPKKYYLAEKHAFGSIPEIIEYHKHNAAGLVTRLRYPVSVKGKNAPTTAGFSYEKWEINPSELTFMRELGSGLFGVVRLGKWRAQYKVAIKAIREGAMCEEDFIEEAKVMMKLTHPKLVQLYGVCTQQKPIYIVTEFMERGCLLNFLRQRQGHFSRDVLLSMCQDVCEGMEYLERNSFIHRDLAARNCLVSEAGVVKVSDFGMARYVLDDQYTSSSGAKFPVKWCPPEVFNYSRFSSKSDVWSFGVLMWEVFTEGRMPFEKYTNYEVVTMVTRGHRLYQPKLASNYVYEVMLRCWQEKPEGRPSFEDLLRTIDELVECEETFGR
The settings on record: at 1 µM.

Experiment [12] has as its target T6, Tyrosine-protein kinase Tec (Homo sapiens). As to conditions: at 10 µM.
The target of experiment [13] is Angiopoietin-1 receptor (Homo sapiens) (UniProt Q02763). The settings on record: at 1 µM.
Angiopoietin-1 receptor (Homo sapiens), sequence (Q02763 whole entry): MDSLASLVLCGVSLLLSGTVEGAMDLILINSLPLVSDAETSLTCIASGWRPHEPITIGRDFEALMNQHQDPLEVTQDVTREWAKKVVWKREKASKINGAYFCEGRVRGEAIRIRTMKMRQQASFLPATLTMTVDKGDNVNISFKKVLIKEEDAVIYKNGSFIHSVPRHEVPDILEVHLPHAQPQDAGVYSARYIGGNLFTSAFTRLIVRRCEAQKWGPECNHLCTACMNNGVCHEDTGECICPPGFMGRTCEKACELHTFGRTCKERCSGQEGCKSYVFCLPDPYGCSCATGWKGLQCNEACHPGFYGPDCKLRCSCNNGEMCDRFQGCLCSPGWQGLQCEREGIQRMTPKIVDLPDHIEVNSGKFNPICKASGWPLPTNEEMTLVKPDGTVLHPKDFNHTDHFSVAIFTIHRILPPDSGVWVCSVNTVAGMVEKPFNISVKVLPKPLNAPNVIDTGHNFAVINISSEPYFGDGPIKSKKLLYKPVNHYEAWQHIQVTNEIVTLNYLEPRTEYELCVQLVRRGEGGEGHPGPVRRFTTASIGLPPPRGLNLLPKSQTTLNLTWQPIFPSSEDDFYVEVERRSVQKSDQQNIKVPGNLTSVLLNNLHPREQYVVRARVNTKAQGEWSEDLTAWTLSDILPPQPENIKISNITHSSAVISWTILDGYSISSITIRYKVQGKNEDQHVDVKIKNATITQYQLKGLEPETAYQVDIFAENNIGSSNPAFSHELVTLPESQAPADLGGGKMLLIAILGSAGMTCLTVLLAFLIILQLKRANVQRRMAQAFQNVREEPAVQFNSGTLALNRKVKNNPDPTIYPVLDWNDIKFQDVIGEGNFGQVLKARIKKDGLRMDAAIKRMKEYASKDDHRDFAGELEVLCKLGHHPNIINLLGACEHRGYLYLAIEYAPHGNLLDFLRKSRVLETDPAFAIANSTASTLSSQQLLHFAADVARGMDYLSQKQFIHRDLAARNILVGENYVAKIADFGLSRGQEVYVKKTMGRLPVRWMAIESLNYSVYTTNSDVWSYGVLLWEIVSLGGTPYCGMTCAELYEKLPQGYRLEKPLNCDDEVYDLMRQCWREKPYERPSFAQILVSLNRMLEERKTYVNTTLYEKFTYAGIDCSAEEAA
Experiment [14] has the same target. The settings on record: at 10 µM.
For experiment [15], the target named is High affinity nerve growth factor receptor (Homo sapiens) (UniProt P04629). The settings on record: at 1 µM.
High affinity nerve growth factor receptor (Homo sapiens), sequence (P04629 33-796 limits assumed): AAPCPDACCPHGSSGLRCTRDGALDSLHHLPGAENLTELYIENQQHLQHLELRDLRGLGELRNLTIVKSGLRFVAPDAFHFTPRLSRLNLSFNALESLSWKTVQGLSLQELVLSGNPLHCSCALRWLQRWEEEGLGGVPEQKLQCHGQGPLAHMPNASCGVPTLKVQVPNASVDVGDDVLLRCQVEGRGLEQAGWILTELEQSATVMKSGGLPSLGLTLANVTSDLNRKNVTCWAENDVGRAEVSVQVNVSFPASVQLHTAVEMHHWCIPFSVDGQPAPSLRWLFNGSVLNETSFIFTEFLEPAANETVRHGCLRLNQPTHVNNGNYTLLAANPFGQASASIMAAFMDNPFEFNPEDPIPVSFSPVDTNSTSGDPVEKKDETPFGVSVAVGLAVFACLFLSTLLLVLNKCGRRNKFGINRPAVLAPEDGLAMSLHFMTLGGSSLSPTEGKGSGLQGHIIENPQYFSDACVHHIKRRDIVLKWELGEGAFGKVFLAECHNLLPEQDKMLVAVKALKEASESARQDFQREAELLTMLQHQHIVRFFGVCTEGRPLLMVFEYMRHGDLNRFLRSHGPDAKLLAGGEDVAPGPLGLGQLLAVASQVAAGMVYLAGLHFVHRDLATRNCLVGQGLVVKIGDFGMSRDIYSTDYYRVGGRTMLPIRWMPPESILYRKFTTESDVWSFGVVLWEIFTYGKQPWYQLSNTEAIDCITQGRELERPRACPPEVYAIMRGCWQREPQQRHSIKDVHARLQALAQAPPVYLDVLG
Experiment [16] shares this target. The settings on record: at 10 µM.
The target in experiment [17] is Serine/threonine-protein kinase tousled-like 2 (Homo sapiens) (UniProt Q86UE8). The settings on record: at 1 µM.
In experiment [18] the target is BDNF/NT-3 growth factors receptor (Homo sapiens) (UniProt Q16620). The settings on record: at 1 µM.
BDNF/NT-3 growth factors receptor (Homo sapiens), sequence (Q16620 32-822 limits assumed): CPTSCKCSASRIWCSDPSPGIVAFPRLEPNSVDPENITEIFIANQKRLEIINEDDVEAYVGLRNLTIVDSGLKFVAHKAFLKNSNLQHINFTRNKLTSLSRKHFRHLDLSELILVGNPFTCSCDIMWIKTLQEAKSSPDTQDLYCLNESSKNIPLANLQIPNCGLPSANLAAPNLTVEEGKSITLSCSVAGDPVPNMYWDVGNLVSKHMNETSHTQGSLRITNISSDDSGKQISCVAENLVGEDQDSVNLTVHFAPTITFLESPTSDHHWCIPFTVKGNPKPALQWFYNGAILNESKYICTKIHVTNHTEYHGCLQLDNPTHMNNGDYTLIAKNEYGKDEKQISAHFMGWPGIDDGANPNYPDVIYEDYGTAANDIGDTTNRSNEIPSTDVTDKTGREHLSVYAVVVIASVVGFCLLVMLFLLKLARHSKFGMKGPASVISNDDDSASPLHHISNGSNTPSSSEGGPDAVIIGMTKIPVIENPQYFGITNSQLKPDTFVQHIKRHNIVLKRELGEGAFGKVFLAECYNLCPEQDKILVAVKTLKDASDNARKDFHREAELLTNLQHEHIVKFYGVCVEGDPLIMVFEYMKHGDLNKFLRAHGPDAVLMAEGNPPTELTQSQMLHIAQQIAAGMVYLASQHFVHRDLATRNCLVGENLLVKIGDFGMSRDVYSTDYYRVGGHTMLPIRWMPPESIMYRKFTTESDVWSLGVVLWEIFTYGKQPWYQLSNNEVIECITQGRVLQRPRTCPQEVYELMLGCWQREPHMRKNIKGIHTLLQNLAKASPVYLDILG
Experiment [19] has as its target T7, Serine/threonine-protein kinase Nek3 (Homo sapiens) (UniProt P51956).
T7 sequence (whole entry): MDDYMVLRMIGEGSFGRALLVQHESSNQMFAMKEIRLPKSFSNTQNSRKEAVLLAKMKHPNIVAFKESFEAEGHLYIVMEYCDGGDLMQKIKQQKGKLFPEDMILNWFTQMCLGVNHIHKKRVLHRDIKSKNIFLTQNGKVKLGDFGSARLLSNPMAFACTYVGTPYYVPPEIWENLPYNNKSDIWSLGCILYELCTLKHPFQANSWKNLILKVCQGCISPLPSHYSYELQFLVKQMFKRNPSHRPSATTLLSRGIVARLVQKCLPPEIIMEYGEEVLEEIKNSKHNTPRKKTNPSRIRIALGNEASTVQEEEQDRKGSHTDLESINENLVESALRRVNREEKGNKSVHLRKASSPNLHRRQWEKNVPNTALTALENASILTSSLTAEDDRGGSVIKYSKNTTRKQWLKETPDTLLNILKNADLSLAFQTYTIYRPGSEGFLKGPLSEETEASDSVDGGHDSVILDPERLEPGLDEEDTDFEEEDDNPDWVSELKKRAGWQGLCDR
The settings on record: at 1 µM.

The target in experiment [20] is T7, Serine/threonine-protein kinase Nek3 (Homo sapiens). The settings on record: at 10 µM.

A word on the residual activity: it is the signal under treatment as a percentage of the control signal. Turning to `Cc1cncc2cccc(S(=O)(=O)N3CCCN(C(=O)CN)C[C@H]3C)c12`, the residual activity in experiment [1] is 90%; in experiment [2], 67%; in [3] it was 88%; in [4], 86%; in experiment [5], 78%; in experiment [6], 92%. For the same compound, the residual activity in experiment [7] was found to be 82%; in experiment [8] it was 95%; in experiment [9], 79%; in experiment [10], 94%; in experiment [11], 100%; in [12], 77%. Besides, the residual activity is 78% in experiment [13], 40% in experiment [14], 64% in experiment [15] and -1% in experiment [16].
On to `COc1cc2ncnc(Nc3ccc(NC(=O)c4ccccc4)cc3)c2cc1OC`, for which the residual activity came out at 98% in experiment [2]; 96% in experiment [3]; 103% in experiment [4]; 105% in [5]; 95% in [6]; 109% in experiment [17]. Besides, the residual activity in experiment [7] was 86%; in experiment [8], 109%; in [9] it was 92%; in experiment [10], 96%; in [11], 97%; in experiment [12] it was 82%. Moreover, the residual activity in [14] turned out to be 65%; in experiment [15], 73%; in [16] it was 20%; in [18], 54%.
With `N#Cc1cnc2cnc(NCc3cccnc3)cc2c1Nc1ccc(F)c(Cl)c1`, the residual activity is 93% in experiment [1]; 60% in [2]; 88% in experiment [3]; 79% in [4]; 37% in experiment [19]; 46% in [20]. Also, the residual activity in [17] was 73%; in [7], 47%; in experiment [8], 0%; in experiment [9], -1%; in experiment [10], 14%; in experiment [11], 90%. The residual activity was 65% in experiment [12], 101% in experiment [15], 88% in [16] and 3% in experiment [18].
In the case of `Cc1cccc(-c2[nH]c(C(C)(C)C)nc2-c2ccc3c(c2)OCO3)n1`, the residual activity in experiment [1] came out at 98%; in experiment [2], 87%; in [3], 80%; in experiment [4] it was 107%; in [5] it was 88%; in experiment [6], 95%. The residual activity was determined as 96% in [17]; 95% in experiment [7]; 101% in experiment [8]; 90% in experiment [9]; 94% in [10]; 97% in experiment [11]. In addition, the residual activity was found to be 91% in experiment [12]; 101% in [13]; 83% in experiment [14]; 92% in experiment [15]; 106% in experiment [16].
